# Like-named read-outs stand apart in the source and are kept apart here.
# Tests used:
# Conditions in all cases: n = 1
# [1] = system: TNIK
# [2] = system: TNK1
# [3] = system: TNK2
# [4] = system: TNNI3K
# [5] = system: T1, TRKA
# T1 construct: gene NTRK1
# [6] = system: TRKB
# [7] = system: T2, TRKC
# T2 construct: gene NTRK3
# [8] = system: TRPM6
# [9] = system: TSSK1B
# [10] = system: TSSK3
# [11] = system: TTK
# [12] = system: TXK
# [13] = system: TYK2(JH1domain-catalytic)
# [14] = system: TYK2(JH2domain-pseudokinase)
# [15] = system: TYRO3
# [16] = system: ULK1
# [17] = system: ULK2
# [18] = system: ULK3
# [19] = system: T3, VEGFR2
# T3 construct: gene KDR
# [20] = system: T4, VPS34
# T4 construct: gene PIK3C3
# [21] = concentration: 1 μM, replicates: in singlicate
# 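Note: KINOMEscan kinase panel screen.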
smiles,measurement,setting,value
COc1cc2ncn(-c3cc(OCC4CCCO4)c(C(N)=O)s3)c2cc1OC (centres unmarked) [GSK204607],%Inh,[1]; [21],27%
same,%Inh,[2]; [21],0%
same,%Inh,[3]; [21],17%
same,%Inh,[4]; [21],0%
same,%Inh,[5]; [21],15%
same,%Inh,[6]; [21],0%
same,%Inh,[7]; [21],0%
same,%Inh,[8]; [21],0%
same,%Inh,[9]; [21],0%
same,%Inh,[10]; [21],10%
same,%Inh,[11]; [21],0%
same,%Inh,[12]; [21],9%
same,%Inh,[13]; [21],15%
same,%Inh,[14]; [21],31%
same,%Inh,[15]; [21],0%
same,%Inh,[16]; [21],0%
same,%Inh,[17]; [21],0%
same,%Inh,[18]; [21],0%
same,%Inh,[19]; [21],8%
same,%Inh,[20]; [21],0%
Cc1c(O)cccc1Nc1ccnc2ccc(C(F)(F)F)cc12.Cl [GW466413],%Inh,[1]; [21],0%
same,%Inh,[2]; [21],0%
same,%Inh,[3]; [21],17%
same,%Inh,[4]; [21],0%
same,%Inh,[5]; [21],9%
same,%Inh,[6]; [21],0%
same,%Inh,[7]; [21],31%
same,%Inh,[8]; [21],0%
same,%Inh,[9]; [21],0%
same,%Inh,[10]; [21],1%
same,%Inh,[11]; [21],0%
same,%Inh,[12]; [21],25%
same,%Inh,[13]; [21],9%
same,%Inh,[14]; [21],14%
same,%Inh,[15]; [21],3%
same,%Inh,[16]; [21],2%
same,%Inh,[17]; [21],0%
same,%Inh,[18]; [21],0%
same,%Inh,[19]; [21],0%
same,%Inh,[20]; [21],0%
Nc1nc(-c2nccs2)c(-c2ccnc3ccccc23)s1 [GW693542],%Inh,[1]; [21],10%
same,%Inh,[2]; [21],0%
same,%Inh,[3]; [21],24%
same,%Inh,[4]; [21],4%
same,%Inh,[5]; [21],0%
same,%Inh,[6]; [21],0%
same,%Inh,[7]; [21],23%
same,%Inh,[8]; [21],4%
same,%Inh,[9]; [21],16%
same,%Inh,[10]; [21],79%
same,%Inh,[11]; [21],14%
same,%Inh,[12]; [21],5%
same,%Inh,[13]; [21],0%
same,%Inh,[14]; [21],9%
same,%Inh,[15]; [21],18%
same,%Inh,[16]; [21],8%
same,%Inh,[17]; [21],0%
same,%Inh,[18]; [21],0%
same,%Inh,[19]; [21],0%
same,%Inh,[20]; [21],0%
Fc1cc(Cl)ccc1Nc1ccnc2cc(I)ccc12 [GW551191],%Inh,[1]; [21],31%
same,%Inh,[2]; [21],6%
same,%Inh,[3]; [21],10%
same,%Inh,[4]; [21],15%
same,%Inh,[5]; [21],0%
same,%Inh,[6]; [21],37%
same,%Inh,[7]; [21],24%
same,%Inh,[8]; [21],0%
same,%Inh,[9]; [21],32%
same,%Inh,[10]; [21],3%
same,%Inh,[11]; [21],0%
same,%Inh,[12]; [21],28%
same,%Inh,[13]; [21],13%
same,%Inh,[14]; [21],16%
same,%Inh,[15]; [21],18%
same,%Inh,[16]; [21],3%
same,%Inh,[17]; [21],0%
same,%Inh,[18]; [21],0%
same,%Inh,[19]; [21],6%
same,%Inh,[20]; [21],2%
CN(C)CCN(C)C(=O)c1cc(-c2ccncc2)c(-c2ccc(Cl)c(O)c2)o1.Cl.Cl [SB-710397],%Inh,[1]; [21],51%
same,%Inh,[2]; [21],2%
same,%Inh,[3]; [21],0%
same,%Inh,[4]; [21],17%
same,%Inh,[5]; [21],0%
same,%Inh,[6]; [21],43%
same,%Inh,[7]; [21],35%
same,%Inh,[8]; [21],27%
same,%Inh,[9]; [21],24%
same,%Inh,[10]; [21],24%
same,%Inh,[11]; [21],0%
same,%Inh,[12]; [21],4%
same,%Inh,[13]; [21],43%
same,%Inh,[14]; [21],45%
same,%Inh,[15]; [21],0%
same,%Inh,[16]; [21],13%
same,%Inh,[17]; [21],0%
same,%Inh,[18]; [21],9%
same,%Inh,[19]; [21],0%
same,%Inh,[20]; [21],0%
CS(=O)(=O)c1ccc(-c2nc3n(c2-c2ccncc2)CCC3)cc1 [SKF-105942],%Inh,[1]; [21],0%
same,%Inh,[2]; [21],0%
same,%Inh,[3]; [21],42%
same,%Inh,[4]; [21],19%
same,%Inh,[5]; [21],0%
same,%Inh,[6]; [21],0%
same,%Inh,[7]; [21],0%
same,%Inh,[8]; [21],0%
same,%Inh,[9]; [21],100%
same,%Inh,[10]; [21],6%
same,%Inh,[11]; [21],0%
same,%Inh,[12]; [21],0%
same,%Inh,[13]; [21],0%
same,%Inh,[14]; [21],0%
same,%Inh,[15]; [21],0%
same,%Inh,[16]; [21],19%
same,%Inh,[17]; [21],0%
same,%Inh,[18]; [21],11%
same,%Inh,[19]; [21],0%
same,%Inh,[20]; [21],0%
Cc1cc(-c2ccc3c(c2)CC[C@@H](N[C@@H](C)c2ccccc2)C3)cnc1N.Cl [GW412617],%Inh,[1]; [21],45%
same,%Inh,[2]; [21],0%
same,%Inh,[3]; [21],12%
same,%Inh,[4]; [21],27%
same,%Inh,[5]; [21],82%
same,%Inh,[6]; [21],10%
same,%Inh,[7]; [21],8%
same,%Inh,[8]; [21],16%
same,%Inh,[9]; [21],37%
same,%Inh,[10]; [21],19%
same,%Inh,[11]; [21],0%
same,%Inh,[12]; [21],16%
same,%Inh,[13]; [21],24%
same,%Inh,[14]; [21],6%
same,%Inh,[15]; [21],17%
same,%Inh,[16]; [21],19%
same,%Inh,[17]; [21],8%
same,%Inh,[18]; [21],16%
same,%Inh,[19]; [21],1%
same,%Inh,[20]; [21],68%
Cc1cccc(-c2cc(Nc3ccncc3)c3ccccc3n2)n1 [GSK223675],%Inh,[1]; [21],0%
same,%Inh,[2]; [21],0%
same,%Inh,[3]; [21],0%
same,%Inh,[4]; [21],0%
same,%Inh,[5]; [21],0%
same,%Inh,[6]; [21],0%
same,%Inh,[7]; [21],0%
same,%Inh,[8]; [21],0%
same,%Inh,[9]; [21],0%
same,%Inh,[10]; [21],11%
same,%Inh,[11]; [21],0%
same,%Inh,[12]; [21],87%
same,%Inh,[13]; [21],0%
same,%Inh,[14]; [21],22%
same,%Inh,[15]; [21],0%
same,%Inh,[16]; [21],13%
same,%Inh,[17]; [21],0%
same,%Inh,[18]; [21],6%
same,%Inh,[19]; [21],15%
same,%Inh,[20]; [21],0%
Fc1cccc(COc2nnc(-c3ccc4c(c3)CCO4)o2)c1,%Inh,[1]; [21],14%
same,%Inh,[2]; [21],0%
same,%Inh,[3]; [21],0%
same,%Inh,[4]; [21],0%
same,%Inh,[5]; [21],24%
same,%Inh,[6]; [21],0%
same,%Inh,[7]; [21],48%
same,%Inh,[8]; [21],0%
same,%Inh,[9]; [21],0%
same,%Inh,[10]; [21],0%
same,%Inh,[11]; [21],14%
same,%Inh,[12]; [21],0%
same,%Inh,[13]; [21],3%
same,%Inh,[14]; [21],6%
same,%Inh,[15]; [21],0%
same,%Inh,[16]; [21],0%
same,%Inh,[17]; [21],14%
same,%Inh,[18]; [21],0%
same,%Inh,[19]; [21],25%
same,%Inh,[20]; [21],17%
Cc1ccc(NC(=O)Nc2cccc(C(F)(F)F)c2)cc1 [GSK955403],%Inh,[1]; 1 µM,3%
same,%Inh,[2]; 1 µM,17%
same,%Inh,[3]; 1 µM,2%
same,%Inh,[4]; 1 µM,0%
same,%Inh,[5]; 1 µM,0%
same,%Inh,[6]; 1 µM,0%
same,%Inh,[7]; 1 µM,0%
same,%Inh,[8]; 1 µM,0%
same,%Inh,[9]; 1 µM,0%
same,%Inh,[10]; 1 µM,8%
same,%Inh,[11]; 1 µM,19%
same,%Inh,[12]; 1 µM,38%
same,%Inh,[13]; 1 µM,24%
same,%Inh,[14]; 1 µM,0%
same,%Inh,[15]; 1 µM,16%
same,%Inh,[16]; 1 µM,0%
same,%Inh,[17]; 1 µM,6%
same,%Inh,[18]; 1 µM,0%
same,%Inh,[19]; 1 µM,0%
same,%Inh,[20]; 1 µM,0%

# Source: article PMC5540273 (PLoS ONE, 2017)
